From PubChem BioAssay (NCI)
This is part of a sample that, as a whole, favours compounds with a hit. Of some 79,000 tested, about 15% had one in any assay. Activity calls are given as the source filed them. Cut-off read from the data, not from the text of the source: active = growth inhibition above about 70%; inactive = the rest.

Key:
[1] = NCI Yeast Anticancer Drug Screen. Data for the wt1 strain (AID 149);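 note: 0% = growth of vehicle-treated wt1 cultures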; conditions: S. cerevisiae wt1 strain (SPY 50644) growth inhibition, active compounds read high
Outline: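 wt1 strain grown with compound or vehicle; inhibition taken from the growth difference.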

[2] = NCI Yeast Anticancer Drug Screen. Data for the rad50EPP+ strain (AID 151);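 note: 0% = growth of vehicle-treated control cultures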; conditions: S. cerevisiae rad50 mutant strain, active compounds read high
Outline: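 Compounds were applied to the rad50EPP+ yeast strain, which bears a defined DNA repair alteration, and growth inhibition was determined relative to vehicle-treated cultures.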

[3] = NCI Yeast Anticancer Drug Screen. Data for the mgt1 strain (AID 153); conditions: S. cerevisiae mgt1 mutant growth inhibition, active compounds read high
Outline: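 Strain: mgt1 yeast, one of a set carrying defined DNA damage repair or cell cycle control alterations. Compound-treated growth compared with vehicle.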

[4] = NCI Yeast Anticancer Drug Screen. Data for the rad50 strain (AID 155);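 note: 0% = growth of vehicle-only cultures of the same strain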; conditions: S. cerevisiae rad50 strain growth inhibition, active compounds read high
Outline: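 DNA repair mutant yeast, compound exposure, growth read-out; inhibition is taken relative to vehicle.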

[5] = NCI Yeast Anticancer Drug Screen. Data for the mec2-1 strain (AID 157); conditions: S. cerevisiae mec2-1 strain, active compounds read high
Outline: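 Strain: mec2-1 (DNA repair/cell cycle alteration). Compound exposure, then growth measured; inhibition expressed relative to vehicle.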

[6] = NCI Yeast Anticancer Drug Screen. Data for the rad14 strain (AID 159);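 note: 0% = growth of vehicle-treated control cultures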; conditions: S. cerevisiae rad14 strain growth inhibition, active compounds read high
Outline: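 DNA repair-defective yeast, compound-exposed; % growth inhibition derived by comparison with vehicle-treated controls.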

[7] = NCI Yeast Anticancer Drug Screen. Data for the sgs1 mgt1 strain (AID 161);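 note: 0% = growth of cultures given vehicle only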; conditions: S. cerevisiae sgs1 mgt1 strain, active compounds read high
Outline: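 Genetically altered yeast, compound exposure, growth inhibition relative to vehicle.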

[8] = NCI Yeast Anticancer Drug Screen. Data for the CLN2oe strain (AID 163);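 note: 0% = growth of vehicle-only control cultures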; conditions: S. cerevisiae CLN2oe strain, active compounds read high
Outline: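 Growth of a genetically modified yeast strain is measured after compound exposure and compared with cultures given vehicle alone.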

[9] = NCI Yeast Anticancer Drug Screen. Data for the cln2 rad14 strain (AID 165);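 note: 0% = growth equal to vehicle treated cultures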; conditions: S. cerevisiae cln2 rad14 strain, active compounds read high
Outline: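 Compounds are applied to the cln2 rad14 yeast strain, and growth is then compared with that of vehicle-treated cultures to give inhibition.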

[10] = NCI Yeast Anticancer Drug Screen. Data for the bub3 strain (AID 167); conditions: S. cerevisiae bub3 mutant strain, active compounds read high
Outline: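 In this screen, a yeast mutant lacking normal mitotic checkpoint function is challenged with compound. Relative growth versus vehicle gives the inhibition value.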

[11] = NCI Yeast Anticancer Drug Screen. Data for the wt2 strain (AID 169);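 note: 0% = growth of vehicle-treated yeast cultures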; conditions: S. cerevisiae wt2 strain growth inhibition, active compounds read high
Outline: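 This strain belongs to a panel of yeast strains with defined genetic alterations in DNA damage repair or cell cycle control. Compounds are applied, and growth inhibition is measured against vehicle-treated cultures.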

[12] = NCI Yeast Anticancer Drug Screen. Data for the mlh1 strain (AID 171);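 note: 0% = growth of vehicle-treated control cultures of the same strain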; conditions: S. cerevisiae mlh1 strain growth inhibition, active compounds read high
Outline: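 Growth of the mutant yeast strain after compound exposure, expressed as inhibition relative to vehicle-only controls.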

[13] = NCI Yeast Anticancer Drug Screen. Data for the sgs1 strain (AID 173);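 note: 0% = growth of vehicle-only control cultures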; conditions: S. cerevisiae sgs1 mutant, active compounds read high
Outline: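 Growth of a yeast strain bearing a defined genetic alteration is measured after compound treatment. Inhibition is expressed relative to vehicle-only controls.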

[14] = NCI Yeast Anticancer Drug Screen. Data for the mlh1 rad18 strain (AID 175); conditions: S. cerevisiae mlh1 rad18 strain growth inhibition, active compounds read high
Outline: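 Read-out is yeast growth inhibition, calculated against vehicle-only controls. The compound was applied to a strain engineered with DNA damage repair alterations.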

[15] = NCI Yeast Anticancer Drug Screen. Data for the rad18 strain (AID 177); conditions: S. cerevisiae rad18 mutant growth inhibition, active compounds read high
Outline: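 Growth of the mutant yeast strain after compound exposure, normalised to vehicle-only cultures.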

[16] = at 5.0 µM (retest, dose inferred, filed as 0.5)
[17] = at 50.0 µM (retest, dose inferred, filed as 5.0)

Measured: growth inhibition

CC(C)(C(=O)NN)c1ccccc1
inactive: [1]; at 1.2 µM 2% | [1]; at 3.7 µM 9% | [1]; at 11.0 µM 34% | [1]; at 33.0 µM 52% | [2]; at 1.2 µM 4% | [2]; at 3.7 µM 25% | [2]; at 11.0 µM 52% | [2]; at 33.0 µM 68% | [3]; at 1.2 µM 4% | [3]; at 3.7 µM 10% | [3]; at 11.0 µM 22% | [3]; at 33.0 µM 54% | [4]; at 1.2 µM 3% | [4]; at 3.7 µM 5% | [4]; [16] 14% | [4]; at 11.0 µM 22% | [4]; at 33.0 µM 40% | [4]; at 50.0 µM 52.9% | [5]; at 1.2 µM 0% | [5]; at 3.7 µM 1% | [5]; [16] 11% | [5]; at 11.0 µM 24% | [5]; at 33.0 µM 53% | [5]; at 50.0 µM 9.5% | [6]; at 1.2 µM -1% | [6]; at 3.7 µM -4% | [6]; at 11.0 µM 3% | [6]; at 33.0 µM 21% | [6]; at 100.0 µM 58% | [7]; [16] 14% | [7]; at 50.0 µM 14.9% | [8]; at 1.2 µM -7% | [8]; at 3.7 µM -1% | [8]; at 11.0 µM 27% | [8]; at 33.0 µM 51% | [9]; [16] 20% | [9]; at 50.0 µM 55.5% | [10]; at 1.2 µM -3% | [10]; at 3.7 µM 0% | [10]; [16] -14% | [10]; at 11.0 µM 34% | [10]; at 50.0 µM 52% | [11]; at 1.2 µM 1% | [11]; at 3.7 µM 10% | [11]; at 11.0 µM 28% | [11]; at 33.0 µM 42% | [12]; at 1.2 µM 3% | [12]; at 3.7 µM 5% | [12]; at 11.0 µM 21% | [12]; at 33.0 µM 46% | [13]; at 1.2 µM 0% | [13]; at 3.7 µM 13% | [13]; at 11.0 µM 41% | [14]; [16] 63% | [14]; at 50.0 µM 62.9% | [15]; at 1.2 µM 2% | [15]; at 3.7 µM 8% | [15]; at 11.0 µM 46%
active: [1]; at 100.0 µM 78% | [2]; at 100.0 µM 85% | [3]; at 100.0 µM 90% | [4]; [17] 99% | [4]; at 100.0 µM 82% | [5]; [17] 95% | [5]; at 100.0 µM 83% | [7]; [17] 98% | [8]; at 100.0 µM 81% | [9]; [17] 88% | [10]; at 33.0 µM 70% | [10]; [17] 97% | [10]; at 100.0 µM 94% | [11]; at 100.0 µM 83% | [12]; at 100.0 µM 91% | [13]; at 33.0 µM 71% | [13]; at 100.0 µM 94% | [14]; [17] 99% | [15]; at 33.0 µM 70% | [15]; at 100.0 µM 92%

CCN(CC)c1ccc(N=Nc2cc(S(=O)(=O)O)ccc2O)c(O)c1
inactive: [1]; at 1.2 µM 8% | [1]; at 3.7 µM 15% | [1]; at 11.0 µM 20% | [1]; at 33.0 µM 29% | [1]; at 100.0 µM 51% | [2]; at 1.2 µM 8% | [2]; at 3.7 µM -8% | [2]; at 11.0 µM -19% | [2]; at 33.0 µM -23% | [2]; at 100.0 µM -46% | [3]; at 1.2 µM 3% | [3]; at 3.7 µM -9% | [3]; at 11.0 µM 4% | [3]; at 33.0 µM 9% | [3]; at 100.0 µM 27% | [4]; at 1.2 µM -11% | [4]; at 3.7 µM -19% | [4]; [16] 56% | [4]; at 11.0 µM -33% | [4]; at 33.0 µM -28% | [4]; at 50.0 µM 29.2% | [4]; at 100.0 µM -13% | [5]; at 1.2 µM -28% | [5]; at 3.7 µM -7% | [5]; [16] 55% | [5]; at 11.0 µM -19% | [5]; at 33.0 µM -9% | [5]; at 50.0 µM -14.1% | [5]; at 100.0 µM 22% | [6]; at 1.2 µM -15% | [6]; at 3.7 µM -9% | [6]; at 11.0 µM 3% | [6]; at 33.0 µM 1% | [6]; at 100.0 µM 5% | [7]; [16] -13% | [7]; [17] -3% | [7]; at 50.0 µM 66.1% | [8]; at 1.2 µM 8% | [8]; at 3.7 µM 18% | [8]; at 11.0 µM 4% | [8]; at 33.0 µM 9% | [8]; at 100.0 µM 10% | [9]; [16] 32% | [9]; [17] 39% | [9]; at 50.0 µM 21.5% | [10]; at 1.2 µM 24% | [10]; at 3.7 µM 17% | [10]; [16] 24% | [10]; at 11.0 µM 7% | [10]; at 33.0 µM 11% | [10]; [17] 45% | [10]; at 50.0 µM 50.9% | [10]; at 100.0 µM 35% | [11]; at 1.2 µM -13% | [11]; at 3.7 µM -6% | [11]; at 11.0 µM -42% | [11]; at 33.0 µM -64% | [11]; at 100.0 µM -38% | [12]; at 1.2 µM -12% | [12]; at 3.7 µM -37% | [12]; at 11.0 µM -22% | [12]; at 33.0 µM -3% | [12]; at 100.0 µM -12% | [13]; at 1.2 µM -13% | [13]; at 3.7 µM -10% | [13]; at 11.0 µM -12% | [13]; at 33.0 µM -1% | [13]; at 100.0 µM -15% | [14]; [16] 42% | [14]; at 50.0 µM 19.9% | [15]; at 1.2 µM 2% | [15]; at 3.7 µM 3% | [15]; at 11.0 µM 2% | [15]; at 33.0 µM -2% | [15]; at 100.0 µM 7%
active: [4]; [17] 73% | [5]; [17] 81% | [14]; [17] 75%
